# Data reported in PubChem BioAssay.
# Active and inactive are the calls of the source.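 Rule for the calls, unless noted: active = mean z-score across replicates of 1.96 or higher in either the MELAS or the Rieske mutant cell line; inactive = the rest.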 *1 amine or outer side, *2 acyl side, *3 side chain or, on linkers, in order; H or OH if unused. Where a SMILES comes first, the peptide text is derived from it. Bridges are numbered along the chain shown (N, C = ends). [ ]: non-standard residue; d: D form. The star is where a group is joined. ξ: configuration not given here. pTerphenylCO(4''-OnC5H11) = CCCCCOc1ccc(-c2ccc(-c3ccc(C(=O)*)cc3)cc2)cc1; ξOrn(4,5-diOH) = O=C(C(CC(O)C(O)N[*:3])N[*:1])[*:2]; ξhTyr(βξ-OH,γξ-OH) = NC(C(=O)O)C(O)C(O)c1ccc(O)cc1; ξPro(3ξ-OH,4ξ-Me) = CC1CNC(C(=O)O)C1O; Hyp = O=C(O)[CH]1C[CH](O)CN1
# Tests used:
# [1] = viability loss with induced miR-34 in A549 – imaging, A549 dox-inducible miR-34, nuclei and caspase counts, primary screen (AID 1347080;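 active = compounds whose cell count with miR-34 switched on is under 0.7 times the count with it off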); details: A549 miR-34 inducible, Hoechst nuclei count, 48 h
# [2] = MELAS cybrid and Rieske KO viability enhancers – cell-based, MELAS cybrids, Rieske KO mouse fibroblasts, CellTiter-Glo, primary screen (AID 1508586); details: low glucose;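 note: z relative to plate mean and SD of compound and empty wells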
# [3] = stronger effect = lower value, cell number ratio, induced over uninduced
# [4] = measured here: relative caspase fold change +Dox/-Dox
# [5] = measured here: total cells with miR-34 induction, stronger effect = lower value
# [6] = measured here: total cells without miR-34 induction
# [7] = MELAS cybrid survival, CellTiter-Glo 48 h, stronger effect = higher value
# [8] = Rieske KO mouse fibroblast survival, CellTiter-Glo 72 h
# Note: test concentration not given here.
Compound,"fold change [1, 3]","fold change [1, 4]","cell count [1, 5]","cell count [1, 6]","z-score [2, 7]","z-score [2, 8]"
CC(C)NCC(C(=O)N1CCN(c2ncnc3c2C(C)CC3O)CC1)c1ccc(Cl)cc1 (stereo not given),1.1 (inactive),0.724,7580,6900,-0.408 (inactive),0.0437
CCOc1ccc(Cc2cc(C3OC(CO)C(O)C(O)C3O)ccc2Cl)cc1 (stereo not given),0.916 (inactive),0.801,7650,8340,0.52 (inactive),-0.097
C=CCc1cccc(C=NNC(=O)CN2CCN(Cc3ccccc3)CC2)c1O,0.992 (inactive),0.755,3820,3850,-0.146 (inactive),-1.03
C[C@]12C=CC(=O)N[C@@H]1CC[C@@H]1[C@H]2CC[C@]2(C)C(C(=O)Nc3cc(C(F)(F)F)ccc3C(F)(F)F)CC[C@@H]12 (stereo not given in full),0.962 (inactive),0.927,6640,6910,-0.568 (inactive),0.0125
CC1C(NC(=O)C(=NOC(C)(C)C(=O)O)c2csc(N)n2)C(=O)N1S(=O)(=O)O (stereo not given),0.929 (inactive),0.823,7110,7650,-0.398 (inactive),0.579
Cc1cc(C(C)Nc2ccccc2C(=O)O)c2nc(N3CCOCC3)cc(=O)n2c1 (stereo not given),0.956 (inactive),0.866,5770,6030,-0.296 (inactive),-0.288
Cc1cc(C(N)=O)ccc1-n1c(CCC(=O)O)ccc1-c1ccc(-n2ccnc2)cc1,0.953 (inactive),0.396,9360,9820,-0.283 (inactive),0.463
C[C@@]12C(=O)N(c3ccc(C(=O)Nc4cccc5cccnc45)cc3)C(=O)[C@@H]1C1C=CC2C1 (stereo not given in full),1.75 (inactive),0.793,7280,4160,0.0501 (inactive),-0.119
OCC1OC(c2ccc(Cl)c(Cc3ccc(OC4CCOC4)cc3)c2)C(O)C(O)C1O (stereo not given),0.997 (inactive),0.234,8710,8730,-0.39 (inactive),-0.293
N#CC1C[C@@H]2C[C@H]2N1C(=O)C(N)C12CC3CC(CC(O)(C3)C1)C2 (stereo not given in full),0.986 (inactive),0.858,7460,7570,-0.404 (inactive),0.586
C[C@]12CC[C@H]3c4ccc(OC(=O)c5ccccc5)cc4CC[C@H]3[C@@H]1CCC2O (stereo not given in full),0.921 (inactive),0.673,8340,9050,-0.15 (inactive),-0.151
CC(C)N(CCC(c1ccccc1)c1cc(CO)ccc1O)C(C)C (stereo not given),0.934 (inactive),1.04,9810,10500,-0.366 (inactive),0.299
C#C[C@@]1(OC(C)=O)CC[C@H]2[C@@H]3CCC4=CC(OC(C)=O)CC[C@@H]4[C@@H]3CC[C@@]21C (stereo not given in full),0.978 (inactive),0.478,8080,8260,-0.279 (inactive),-0.148
CC1=NN(c2ccc(C(=O)O)cc2)C(=O)C1=Cc1ccc(-c2cc(C)c(C)cc2[N+](=O)[O-])o1,0.902 (inactive),0.511,7310,8100,-0.321 (inactive),0.107
CC1C=CC=CC=CC=CC=CC=CC=CC(OC2OC(C)C(O)C(N)C2O)CC2O[C@@](O)(CC(O)CC(O)C(O)CCC(O)CC(O)CC(=O)OC(C)C(C)C1O)CC(O)C2C(=O)O (stereo not given in full),0.819 (inactive),1.3,6680,8160,-0.196 (inactive),0.383
CC(C)(C)NC(=O)C1CC[C@H]2[C@@H]3CC[C@H]4NC(=O)C=C[C@]4(C)[C@@H]3CC[C@]12C (stereo not given in full),1.03 (inactive),1.3,8400,8170,-0.417 (inactive),0.72
CC1(C)OC2C[C@H]3[C@@H]4CCC5=CC(=O)CC[C@]5(C)[C@]4(F)C(O)C[C@]3(C)[C@@]2(C(=O)CCl)O1 (stereo not given in full),0.851 (inactive),0.816,4440,5220,-0.306 (inactive),-0.265
"CCCCCOc1ccc(-c2ccc(-c3ccc(C(=O)NC4CC(O)C(O)NC(=O)C5C(O)C(C)CN5C(=O)C(C(C)O)NC(=O)C(C(O)C(O)c5ccc(O)cc5)NC(=O)C5CC(O)CN5C(=O)C(C(C)O)NC4=O)cc3)cc2)cc1 (stereo not drawn) ({pTerphenylCO(4''-OnC5H11)}-[ξOrn(4,5-diOH)]T[Hyp][ξhTyr(βξ-OH,γξ-OH)]T[ξPro(3ξ-OH,4ξ-Me)]; lactam 1-C; configuration not given here)",0.963 (inactive),0.515,5590,5810,0.0456 (inactive),-0.136
CN1[C@@H]2CC(OC(=O)C(CO)c3ccccc3)C[C@H]1[C@@H]1O[C@H]12 (stereo not given in full),0.946 (inactive),0.844,9480,10000,-0.356 (inactive),0.736
OCC1OC(O[C@]2(CCl)OC(CCl)C(O)C2O)C(O)C(O)C1Cl (stereo not given in full),0.895 (inactive),0.674,8040,8990,-0.278 (inactive),-0.16
COc1cc(C=CC(=O)O)ccc1O,0.929 (inactive),0.764,7790,8380,-0.291 (inactive),-1.2
Cc1c(Cc2ccc3ccccc3n2)c2cc(F)ccc2n1CC(=O)O,0.985 (inactive),0.424,6920,7030,0.326 (inactive),-0.0715
O=C(O)c1cc(I)ccc1NC(=O)C(Cc1ccccc1)NCc1ccccc1 (stereo not given),0.835 (inactive),0.632,8450,10100,-0.035 (inactive),1.09

Compound,"fold change [1, 3]","fold change [1, 4]","cell count [1, 5]","cell count [1, 6]","z-score [2, 7]","z-score [2, 8]"
CCOc1cc(C(CS(C)(=O)=O)N2C(=O)c3cccc(NC(C)=O)c3C2=O)ccc1OC (stereo not given),0.919 (inactive),0.498,8660,9420,-0.371 (inactive),-0.546
CCC1OC(=O)C(C)C(OC2C[C@@](C)(OC)C(O)C(C)O2)C(C)C(OC2OC(C)CC(N(C)C)C2O)[C@](C)(O)CC(C)C(=NOCOCCOC)C(C)C(O)[C@]1(C)O (stereo not given in full),0.909 (inactive),0.933,9240,10200,-0.34 (inactive),0.815
CC(C)c1nc(N(C)S(C)(=O)=O)nc(-c2ccc(F)cc2)c1C=CC(O)CC(O)CC(=O)O (stereo not given),0.92 (inactive),0.647,8010,8710,0.606 (inactive),-0.0253
NC(=O)c1cnc(NC2CCCCC2N)nc1Nc1cccc(-n2nccn2)c1 (stereo not given),0.82 (inactive),0.778,1580,1920,-0.344 (inactive),-1.57
Cc1ccc(S(=O)(=O)n2c(N)nc3ccccc32)cc1,1.01 (inactive),0.588,6490,6440,-0.425 (inactive),-0.074
Nc1nc(=O)n(C2CSC(CO)O2)cc1F (stereo not given),0.88 (inactive),0.906,7840,8920,-0.288 (inactive),0.564
Nc1nccc2c1ncn2C1C=C(CO)C(O)C1O (stereo not given),0.968 (inactive),0.366,4640,4800,-0.724 (inactive),-1.41
Nc1nc(Cl)nc2c1ncn2C1OC(CO)C(O)C1F (stereo not given),1.03 (inactive),0.719,1700,1650,0.651 (inactive),-0.114
CC1(C)[C@@H](O)CC[C@@]2(C)[C@H]1CC[C@]1(C)[C@H]2C(=O)C=C2[C@H]3C[C@@](C)(C(=O)O)CC[C@]3(C)CC[C@]21C,0.897 (inactive),0.953,7890,8800,-0.219 (inactive),0.479
CCCSc1nc(NC2CC2c2ccc(F)c(F)c2)c2nnn(C3CC(OCCO)C(O)C3O)c2n1 (stereo not given),0.894 (inactive),0.998,6430,7190,-0.266 (inactive),-0.123
CC(=O)C1CC[C@H]2[C@@H]3CCC4=CC(=O)CC[C@]4(C)[C@@H]3CC[C@]12C (stereo not given in full),0.844 (inactive),1.47,7050,8360,-0.493 (inactive),-0.487
CCNC(=O)C1OC(n2cnc3c(N)nc(NCCc4ccc(CCC(=O)O)cc4)nc32)C(O)C1O (stereo not given),1.01 (inactive),0.733,7450,7360,0.177 (inactive),-0.329
CCC1OC(=O)C(C)C(OC2C[C@@](C)(OC)C(O)C(C)O2)C(C)C(OC2OC(C)CC(N(C)C)C2O)[C@@](C)(O)CC(C)[C@@H]2NC(COCCOC)OC(C2C)[C@]1(C)O (stereo not given in full),0.923 (inactive),0.895,8840,9580,-0.208 (inactive),-0.128
Cn1c(=O)c(F)c(Nc2ccc(I)cc2F)c2c(=O)n(CC(O)CO)cnc21 (stereo not given),1.04 (inactive),0.57,3130,3010,-0.414 (inactive),-1.17
C1=CCOCc2cc(ccc2OCCN2CCCC2)Nc2nccc(n2)-c2cccc(c2)COC1,0.848 (inactive),0.685,776,915,3.58 (active),-5.03
CCC(C)(C)C(=O)OC1CC(C)C=C2C=CC(C)C(CC[C@@H]3CC(O)CC(=O)O3)[C@H]21 (stereo not given in full),1.33 (inactive),0.766,2960,2220,1.26 (inactive),-1.5
O=CC(O)C(O)C(O)CO (stereo not given),0.913 (inactive),0.975,7900,8650,0.55 (inactive),-0.188
CC(C)C1C(=O)NC(CCCN=C(N)N)C(=O)NCC(=O)NC(CC(=O)O)C(=O)NC(Cc2ccccc2)C(=O)N1C (stereo not given),0.841 (inactive),0.758,304,361,0.703 (inactive),-0.232
CCCC(NC(=O)C(C#N)=Cc1cccc(Br)n1)c1ccccc1 (stereo not given),0.929 (inactive),0.922,824,888,3.82 (active),-1.38
O=C(O[C@H]1CN2CCC1CC2)N1CCc2ccccc2C1c1ccccc1 (stereo not given in full),0.932 (inactive),0.636,6880,7380,-0.171 (inactive),0.000903
CC1(C)S[C@H]2C(NC(=O)C(N)c3ccccc3)C(=O)N2C1C(=O)O (stereo not given in full),0.913 (inactive),0.727,8130,8910,-0.295 (inactive),-0.19
CC(CCC(=O)O)[C@@H]1CC[C@H]2[C@@H]3C(O)C[C@@H]4CC(O)CC[C@]4(C)[C@@H]3CC[C@]12C (stereo not given in full),0.828 (inactive),0.703,7430,8980,-0.242 (inactive),0.0686
